Shown are actives, neighbours in structure and some others; about 7.3% of the full set was active somewhere.
Tau fluor cs = counter-screen for tau fibril formation inhibitors. tau K18 P301L Alexa594 fluorescence, heparin fibrillization. AID 1463. hit rate 0.93% among 280,000. Potency, µM (highest dose often 57.7 µM), for the others: top-dose activity change, negative = decrease; note: nearly all actives have a fitted effect of over 55% in size
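Human K18 P301L tau (15 uM unlabeled plus 0.24 uM Alexa 594-labeled, final) in 100 mM sodium acetate pH 7 was mixed with compound and 20 uM heparin and incubated 6 hr at 37 C.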
Tau ThT inhib = inhibitors of human tau fibril formation, thioflavin T binding. P10636. recombinant tau K18 P301L (four-repeat tau fragment), heparin-induced fibrillization, ThT fluorescence. Potency, µM (titrated, usually from 57.4 µM), without a hit: at the highest dose activity, negative = inhibition, most hits filed as inhibitors. hit rate 2.1% among 270,000. AID 1460; note: nearly all actives have a fitted effect of over 55% in size
Target sequence (P10636 561-689 P618L limits assumed): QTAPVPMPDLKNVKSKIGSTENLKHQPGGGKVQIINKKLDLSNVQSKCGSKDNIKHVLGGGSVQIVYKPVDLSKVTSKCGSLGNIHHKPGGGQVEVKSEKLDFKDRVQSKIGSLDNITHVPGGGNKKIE
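Heparin-induced fibrillization of the P301L-mutant K18 repeat-domain fragment of human tau was followed by ThT binding in quantitative high-throughput format.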
Tau fibril FP = inhibitors of human tau fibril formation; P10636; K18 P301L tau heparin fibrillization, Alexa594 FP, 6 h; Potency, µM (top dose mostly 57.7 µM), for the others: at the top dose activity, negative = inhibition, usual class: inhibitors; hit rate 0.39% among 280,000; AID 1468; note: nearly all actives have a fitted effect of over 55% in size
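FP of Alexa 594-tau after heparin (20 uM) induction. Substrate: human K18 P301L, 15 uM unlabeled, 0.24 uM labeled. Buffer 100 mM sodium acetate pH 7. 6 hr, 37 C.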
RORg inh = blocks mouse ROR gamma transcriptional activity | P51450 | Drosophila S2 Gal4-RORgamma UAS-luciferase reporter, 20 h | Potency, µM (top dose mostly 53.6 µM), for the others: at the top dose activity change, negative = inhibition, most hits filed as inhibitors | hit rate 5.4% among 310,000 | AID 2551; note: nearly all actives have a fitted effect of over 60% in size
Target sequence (P51450 whole entry, looked up, the tested form may be a part): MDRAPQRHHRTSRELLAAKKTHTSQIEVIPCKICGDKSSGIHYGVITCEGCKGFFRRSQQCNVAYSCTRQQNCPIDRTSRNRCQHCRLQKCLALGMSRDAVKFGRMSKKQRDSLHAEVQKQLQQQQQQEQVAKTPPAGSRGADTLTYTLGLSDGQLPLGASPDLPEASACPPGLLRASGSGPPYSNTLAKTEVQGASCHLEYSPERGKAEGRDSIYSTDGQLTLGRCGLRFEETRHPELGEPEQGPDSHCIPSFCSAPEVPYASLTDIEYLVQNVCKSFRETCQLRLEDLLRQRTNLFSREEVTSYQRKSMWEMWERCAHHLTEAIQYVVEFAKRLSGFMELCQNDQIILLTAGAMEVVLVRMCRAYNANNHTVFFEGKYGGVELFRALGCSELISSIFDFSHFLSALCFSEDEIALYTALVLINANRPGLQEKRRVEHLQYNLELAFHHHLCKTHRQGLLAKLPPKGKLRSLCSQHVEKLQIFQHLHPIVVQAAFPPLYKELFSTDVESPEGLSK
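Drosophila Schneider cells stably carrying a metallothionein-driven Gal4 DBD–ROR gamma fusion and a UAS-Photinus luciferase reporter were exposed to compound for 1 hr, then induced with copper sulfate (700 uM final) for 20 hr at ambient temperature before luminescence reading.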
Gal4-VP16 FLuc = inhibits Gal4-VP16 luciferase reporter, ROR gamma counter-screen. Drosophila S2 Gal4-VP16 UAS-luciferase, luminescence, 20 h. Potency, µM (highest dose often 53.6 µM), inactives show top-dose activity, negative = inhibition, usual class: inhibitors. hit rate 3.5% among 310,000. AID 2546;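 note: Gal4-VP16 expression switched on by copper sulfate through the metallothionein promoter; nearly all actives have a fitted effect of over 50% in size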
Numbers without * were called inactive; ? = inconclusive; · = no result shown; [ ] = another dose, or the depositor's remark. Calls come from the whole dose curve; as a rule, active = well fitted curve in the direction sought with a large enough effect; inconclusive = small, poorly fitted or top-dose-only effect, or another doubt; inactive = no such curve, though single readings can be large; an effect the other way counts as inactive or inconclusive. % is set by controls: 0 for no effect and ±100 for the full control effect; potency is the fitted concentration of half-maximal effect.

SMILES	Tau fluor cs	Tau ThT inhib	Tau fibril FP	RORg inh	Gal4-VP16 FLuc
Cc1ccc(NS(=O)(=O)c2ccc3c(c2)CC(C)N3C(=O)C2CCC2)cc1Cl (configuration not stated)	-27.7%	1.1%	-10.0%	·	·
CCOc1ccccc1CNC(=O)Cn1c(=O)c2cccn2c2ccc(F)cc21	10.2%	?	-1.1%	·	·
CCn1c(=N)n(CC(=O)C(C)(C)C)c2ccccc21	-3.9%	2.9%	-6.0%	?	3.16µM*
Cc1ccc(NC(=O)C(Cc2ccccc2)NS(=O)(=O)c2ccc3c(c2)c(=O)n(C)c(=O)n3C)cc1 (configuration not stated)	-16.8%	-1.5%	1.2%	·	·
Cc1cccc(NC(=S)N2CCCCCC2)c1	5.9%	3.8%	0.9%	?	?
CC(C)c1ccc(/C=N/n2c(-c3ccccc3)n[nH]c2=S)cc1	·	·	·	3.98µM*	3.16µM*
COc1ccccc1CCC(=O)Nc1cccc(S(=O)(=O)N2CCCC2)c1	·	·	·	37.3%	5.1%
CCc1ccc(CNC(=O)c2cccc(-n3cnc4cccnc43)c2C)cc1	-7.0%	1.5%	-5.0%	·	·
Cc1cc(N2CCCC2)nc2ccc(NC(=S)NCCCOC(C)C)cc12	-13.9%	-15.2%	9.2%	11.2µM*	?
C/C(CC(=O)NCc1ccc(F)cc1)=N\NC(N)=S	0.7%	-4.9%	-0.8%	12.6µM*	-25.0%
Cn1cc(S(=O)(=O)N2CCCC2)cc1C(=O)NCCc1ccccc1	·	·	·	?	4.5%
O=[N+]([O-])c1ccc(-c2cn(-c3ccccc3F)c(=S)[nH]2)cc1	?	?	5.1%	?	-11.6%
CCc1ccccc1NC(=S)N(CCN1CCCCC1)Cc1ccco1	-4.0%	-8.1%	2.0%	11.2µM*	-6.7%
C[C@]12CCC3c4ccc(O)cc4CCC3C1CCC2=O (some centres not stated)	-22.9%	?	2.3%	-7.9%	1.6%
CCOC(=O)c1ccc(S(=O)(=O)NCC(c2ccc(N(C)C)cc2)c2c[nH]c3ccccc23)cc1 (configuration not stated)	-8.6%	0.7%	-3.8%	8.1%[10 µM]	-8.7%
CC(C)(C)NC[C@H](O)c1cc(O)cc(O)c1	·	·	·	7.2%[16.9 µM]	0.6%[17 µM]
CC1(C)Cc2c(sc3nc(-c4cccs4)n(N)c(=O)c23)CO1	-11.7%	-11.6%	3.2%	?	15.8µM*
CC1CCC2C(=O)N3C(CCC(C)C3c3ccccc3Br)C(=O)N2C1c1ccc(C#CCN(C)C)cc1 (configuration not stated)	-1.4%[11.6 µM]	-10.6%[11.5 µM]	-0.3%[11.6 µM]	10.0%[10 µM]	-1.3%[10 µM]
COc1ccc(/C=C/C(=O)c2nc3ccccc3n2CC(=O)c2ccc(OC)cc2)cc1	-13.4%	?	-8.7%	10µM*	-8.0%
CCOc1ccc(CNc2nc3nc(C)c(Cc4ccccc4)c(=O)n3[nH]2)cc1	3.1%	0.2%	-12.8%	·	·
COc1ccc(C(=O)c2c(N)c(C(=O)Nc3cccc(OC)c3)c3ccccn23)cc1	-8.4%	5.9%	-9.2%	·	·
CCNc1ncc2nc(-c3ccc(Cl)cc3)c(=O)n(C3CC3)c2n1	·	·	·	2.9%	-10.0%
O=C1C(c2ccncc2)N(CCC2=CCCCC2)C(=O)CN1C1CCCCC1 (configuration not stated)	?	7.94µM*	?	10.4%	-4.6%
CSc1ccc(C(=O)/C=C/c2ccc(N)cc2)cc1	?	15.8µM*	2.3%	?	?
CCOC(=O)NC(N(O)c1cccc(Cl)c1)C(Cl)(Cl)Cl (configuration not stated)	-22.6%	?	?	5.01µM*	8.2%
SMILES	Tau fluor cs	Tau ThT inhib	Tau fibril FP	RORg inh	Gal4-VP16 FLuc
O=C(CCCOc1ccc(Cl)cc1Cl)Nc1ccccn1	-11.3%	-7.8%	-3.6%	36.2%	-11.6%
Cc1nc2c(ccc3nc(NC(=O)c4ccc5c(c4)OCCO5)sc32)s1	?	-21.5%	?	0.199µM*	0.0891µM*
CC(C)(C)C(=O)NC(=S)Nc1ccccc1F	-10.0%	-15.9%	-5.5%	12.6µM*	?
CCCCCCCCCCOCC(O)CN (configuration not stated)	·	·	·	-14.5%	8.4%
COc1ccc2c(c1)-c1nc(/N=C/c3ccccc3O)sc1CC2	?	31.6µM*	?	26.8%	-4.4%
CCN(CC)C(=O)CC(c1ccc(OC)cc1)c1c(OC)cc(OC)c2c(-c3ccccc3)cc(=O)oc12 (configuration not stated)	·	·	·	?	-7.8%
CC(=O)Nc1ccc(S(=O)(=O)Oc2ccc(C(=S)N3CCC(O)CC3)cc2)cc1	-4.4%	1.8%	-9.1%	?	35.5µM*
COC(=O)c1cccc(NC(=S)Nc2ccc(Cl)c(Cl)c2)c1	20µM*[quencher]	4.8%	?	-28.6%	6.0%
CCOC(=O)C1=C(C)N=c2s/c(=C\c3ccncc3)c(=O)n2C1c1ccc2c(c1)OCO2 (configuration not stated)	?	25.1µM*	?	-29.5%	-10.0%
CC(C)Cn1c(-c2nn(C)cc2Cl)n[nH]c1=S	-3.7%	-10.8%	-2.6%	11.2µM*	?
C=Cc1ccc(CN2C(=O)N(c3ccc(CC)cc3)S(=O)(=O)c3ccccc32)cc1	-1.0%	12.8%	?	·	·
CC(=O)Nc1ccc(C2NC(=S)N(c3ccccc3C(F)(F)F)C(C)=C2C(=O)N2CCOCC2)cc1 (configuration not stated)	-5.6%	-1.1%	3.5%	4.1%	-16.3%
COc1cccc(-c2nccc(NCc3cnc(C)cn3)n2)c1	·	·	·	21.1%	4.1%
O=c1[nH]c2ccccc2c(O)c1O	-23.2%	3.16µM*	7.08µM*	7.6%	-1.4%
COc1cccc(/C=C/C(=O)Nc2ccc(N3CCOCC3)cc2)c1OC	?	5.62µM*	1.6%	-4.6%	-16.7%
C#CCCCO/N=C1/C[C@@H](O)[C@@H](O)[C@@H]2[C@@H]3C(=O)N(C4CCCCC4)C(=O)[C@H]3CC[C@H]12	-11.4%[11.6 µM]	2.1%[11.5 µM]	?	-2.4%[10 µM]	-3.0%[10 µM]
Cc1ccc(Nc2nc3ccccc3[nH]2)nc1	-16.1%	-17.8%	-1.6%	5.01µM*	5.01µM*
COCOc1ccc(OC)cc1C(=O)/C=C/c1ccc(OC)c(Br)c1	-0.1%	?	?	-13.6%	-3.6%
COc1cccc(NC(=O)C2CCC(CNS(=O)(=O)c3ccc4c(c3)CCCC(=O)N4)CC2)c1 (configuration not stated)	-12.8%	0.6%	-0.2%	·	·
N#CC1=C(S)N(c2ccc(F)cc2)C(c2ccco2)NC1=O (configuration not stated)	-15.8%	39.8µM*	?	?	-10.9%
